Results reported in PubChem BioAssay.
Where “and” joins values, the source holds several entries; their conditions need not be identical. Identical values can stand only once. Calls of active or inactive are those of the source.

Columns and labels:
Albumin (Bos taurus) = Albumin (Bos taurus) (UniProt P02769); assay: compounds binding labelled BSA control protein – biochemical, small-molecule microarray, Alexa647 label, 635/667 nm fluorescence, artefact control for SMM control protein annotation, profiling panel (AID 1118); settings: BSA-A647 binding, fluorescence 635 nm, higher = more signal;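 note: score merges 667 nm emission intensity and signal-to-noise per printed compound spot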
[1] = probe aXIP binding to arrayed compounds – biochemical, NeuroSMM set, 635/667 nm fluorescence, primary screen (AID 1119); settings: small-molecule microarray, higher = more signal, called active from +8 up or from −8 down;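 note: probe is the protein aXip251-270 applied at 1 µg/mL to compound-printed slides; binding of probe to printed compounds measured as 667 nm fluorescence plus signal to noise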
[2] = probe aNOTCH3 binding on compound microarray – biochemical, small-molecule microarray, 635/667 nm fluorescence, primary screen (AID 1120); settings: higher = more signal;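 note: probe is a biotin-tagged antibody raised against NOTCH3 rather than NOTCH3 protein; score merges spot fluorescence near 667 nm with spot signal to noise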
[3] = probe aNOTCH2 binding on compound microarray – biochemical, small-molecule microarray, 635/667 nm fluorescence, primary screen (AID 1121); settings: higher = more signal;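 note: score merges feature fluorescence read at 667 nm with its signal to noise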
[4] = molecular target: Carbonic anhydrase 2 (Homo sapiens) (UniProt P00918); assay: compounds binding carbonic anhydrase 2 – biochemical, small-molecule microarray, Alexa647-labelled CAII, profiling panel (AID 1122); settings: CAII-A647 binding fluorescence, higher = more signal
[5] = COS7 lysate on small-molecule microarray, probe aHis, 635 nm (AID 1123); settings: COS7 cell lysate, fluorescence, higher = more signal;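 note: z-score combines 667nm fluorescence intensity with signal-to-noise per printed compound spot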
[6] = probe aLAP1 signal on lysate-treated microarray – cell lysate, small-molecule microarray, COS7 lysate, primary screen (AID 1124); settings: probe aLAP1, fluorescence, higher = more signal;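 note: lysate comes from COS7 cells expressing LAP1 and is applied at 0.3 µg/mL; score merges spot fluorescence near 667 nm with signal-to-noise over triplicate slides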
Sam68 (KHDRBS1) = assay: compounds binding KHDRBS1 protein – biochemical, small-molecule microarray, 635 nm fluorescence, primary screen (AID 1125); settings: higher = more signal;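 note: score merges 667 nm channel intensity with signal to noise over triplicate slides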
[7] = system: Chordin-like protein 2 (CHRDL2); assay: compounds binding chordin-like 2 – biochemical, small-molecule microarray, 635 nm fluorescence, primary screen (AID 1126); settings: fluorescence 635 nm, higher = more signal;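 note: printed compound slides probed with Chrdl2 protein at 4 µg/mL for 1 h at 4 C; score merges 667 nm emission intensity with signal to noise over three replicate slides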
[8] = molecular target: Concanavalin-A (Canavalia ensiformis) (UniProt P02866); assay: compounds binding concanavalin A lectin – biochemical, small-molecule microarray, Alexa647 label, 635 nm, artefact control for SMM control protein annotation, primary screen (AID 1127); settings: ConA-A647 binding fluorescence, higher = more signal;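 note: z combines 667 nm emission intensity with signal-to-noise across three replicate slides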
[9] = compounds binding Alexa647 anti-His antibody – biochemical, small-molecule microarray, 635 nm fluorescence, artefact control for SMM control protein annotation, primary screen (AID 1128); settings: higher = more signal;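 note: score merges feature fluorescence with signal-to-noise for each printed compound spot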
[10] = system: Human papillomavirus type 1a E7 protein (residues 1-88); assay: HPV1a E7 small-molecule binders, primary screen, biochemical, small-molecule microarray, residues 1-88, 635 nm (AID 1129); settings: small-molecule microarray binding, fluorescence 635 nm; higher = more signal
[11] = molecular target: Focal adhesion kinase 1 (Homo sapiens) (UniProt Q05397); assay: PTK2 protein binding on printed compound slides – biochemical, small-molecule microarray, 635/667 nm fluorescence, BSA, DTT, primary screen (AID 1130); settings: 635 nm fluorescence, higher = more signal;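 note: composite of spot emission at 667 nm and signal to noise over triplicate slides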
[12] = system: Fibrinogen (Alexa647-labelled); assay: Alexa647-fibrinogen binding to printed small molecules – biochemical, small-molecule microarray, 635/667 nm fluorescence, artefact control for SMM control-protein annotation, profiling panel (AID 1131); settings: fibrinogen-A647 binding fluorescence, higher = more signal;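 note: z-score merges 667 nm fluorescence with per-spot signal-to-noise over triplicate slides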
[13] = molecular target: Follistatin (Homo sapiens) (UniProt P19883); assay: FST protein binding to printed compounds – biochemical, small-molecule microarray, 635/667 nm fluorescence, primary screen (AID 1132); settings: 635 nm fluorescence, higher = more signal
[14] = molecular target: Fibroblast growth factor 2 (Homo sapiens) (UniProt P09038); assay: basic fibroblast growth factor binding to printed compounds – biochemical, small-molecule microarray, 635/667 nm fluorescence, primary screen (AID 1133); settings: FGF2, fluorescence 635/667, higher = more signal
[15] = JC-1 mitochondrial potential readout, lung cancer cells – cell-based, A549, JC-1 fluorescence, basal, 24 h, 100 nL, profiling panel (AID 1138); settings: higher = more signal;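 note: A549 lung adenocarcinoma cells under basal conditions with no added stimulus; test concentration not given here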
Lefty1 = Lefty1 protein binding to printed compounds – biochemical, small-molecule microarray, 635/667 nm fluorescence, primary screen (AID 1139); settings: fluorescence 635/667, higher = more signal
[16] = system: wheat germ agglutinin (Triticum aestivum), Alexa647-labelled; assay: Alexa647-WGA lectin binding to printed small molecules – biochemical, small-molecule microarray, 635/667 nm fluorescence, artefact control for SMM control-protein annotation, profiling panel (AID 1140); settings: WGA-A647 binding, 635 nm fluorescence, higher = more signal;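 note: score merges 667 nm feature emission with signal to noise over triplicate slides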
[17] = molecular target: Luciferin 4-monooxygenase (Photinus pyralis) (UniProt P08659); assay: inhibition of purified Photinus pyralis luciferase – biochemical, luminescence, purified enzyme, 2006 set, primary screen (AID 1141); settings: purified firefly luciferase, SteadyGlo luminescence, 30 min; higher = more signal, called active from +8 up or from −8 down;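 note: cell-free assay with purified firefly luciferase at 100 ng per well in PBS; test concentration not given here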
Luciferin 4-monooxygenase (Photinus pyralis), sequence (P08659 whole entry, looked up): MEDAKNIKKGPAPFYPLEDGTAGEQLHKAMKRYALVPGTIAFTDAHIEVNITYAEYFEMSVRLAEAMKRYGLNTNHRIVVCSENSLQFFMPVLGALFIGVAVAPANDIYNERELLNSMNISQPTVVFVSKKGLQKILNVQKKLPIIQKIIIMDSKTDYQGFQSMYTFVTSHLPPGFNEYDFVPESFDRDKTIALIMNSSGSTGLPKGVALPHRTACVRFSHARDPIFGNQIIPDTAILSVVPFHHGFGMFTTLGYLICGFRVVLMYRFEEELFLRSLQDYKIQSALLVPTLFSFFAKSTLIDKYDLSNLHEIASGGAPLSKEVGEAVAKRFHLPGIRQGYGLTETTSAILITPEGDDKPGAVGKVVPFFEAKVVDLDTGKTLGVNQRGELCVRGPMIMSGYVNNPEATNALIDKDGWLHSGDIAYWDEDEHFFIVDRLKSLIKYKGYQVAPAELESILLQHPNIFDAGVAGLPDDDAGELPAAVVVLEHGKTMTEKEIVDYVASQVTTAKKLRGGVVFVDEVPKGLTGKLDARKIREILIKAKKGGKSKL

Fibroblast growth factor 2 (Homo sapiens), sequence (P09038 whole entry, looked up): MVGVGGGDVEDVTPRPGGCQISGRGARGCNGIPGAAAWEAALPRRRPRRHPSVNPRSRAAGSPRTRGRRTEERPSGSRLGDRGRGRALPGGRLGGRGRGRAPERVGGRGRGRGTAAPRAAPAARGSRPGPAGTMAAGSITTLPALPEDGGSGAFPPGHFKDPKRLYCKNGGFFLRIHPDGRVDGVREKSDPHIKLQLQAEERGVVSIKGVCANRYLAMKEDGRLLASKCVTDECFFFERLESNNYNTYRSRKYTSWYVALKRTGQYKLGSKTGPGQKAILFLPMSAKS
Follistatin (Homo sapiens), sequence (P19883 whole entry, looked up): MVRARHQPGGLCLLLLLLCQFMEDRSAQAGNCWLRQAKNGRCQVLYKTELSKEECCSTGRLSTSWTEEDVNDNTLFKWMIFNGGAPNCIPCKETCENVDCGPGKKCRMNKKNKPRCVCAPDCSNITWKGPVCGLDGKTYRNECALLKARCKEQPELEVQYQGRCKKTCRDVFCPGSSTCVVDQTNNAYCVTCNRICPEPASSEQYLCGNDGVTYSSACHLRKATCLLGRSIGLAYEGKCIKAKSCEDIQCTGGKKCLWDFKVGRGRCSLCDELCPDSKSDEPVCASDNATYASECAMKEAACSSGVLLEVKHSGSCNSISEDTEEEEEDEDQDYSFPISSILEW
Albumin (Bos taurus), sequence (P02769 whole entry, looked up): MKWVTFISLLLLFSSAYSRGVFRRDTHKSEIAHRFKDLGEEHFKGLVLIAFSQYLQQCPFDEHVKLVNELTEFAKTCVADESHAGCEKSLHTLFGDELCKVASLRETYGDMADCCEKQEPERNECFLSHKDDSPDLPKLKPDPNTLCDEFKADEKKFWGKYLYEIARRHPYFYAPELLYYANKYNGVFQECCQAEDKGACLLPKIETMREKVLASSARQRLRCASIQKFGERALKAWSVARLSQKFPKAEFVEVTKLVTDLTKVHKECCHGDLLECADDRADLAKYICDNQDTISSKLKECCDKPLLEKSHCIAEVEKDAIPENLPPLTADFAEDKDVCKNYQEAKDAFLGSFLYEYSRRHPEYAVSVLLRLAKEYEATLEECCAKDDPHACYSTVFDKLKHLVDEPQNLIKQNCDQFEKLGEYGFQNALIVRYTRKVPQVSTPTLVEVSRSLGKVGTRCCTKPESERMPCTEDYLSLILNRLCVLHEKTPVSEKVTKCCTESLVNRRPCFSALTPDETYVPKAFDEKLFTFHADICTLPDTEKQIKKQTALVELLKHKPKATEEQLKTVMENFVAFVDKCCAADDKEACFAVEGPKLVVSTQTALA
Focal adhesion kinase 1 (Homo sapiens), sequence (Q05397 whole entry, looked up): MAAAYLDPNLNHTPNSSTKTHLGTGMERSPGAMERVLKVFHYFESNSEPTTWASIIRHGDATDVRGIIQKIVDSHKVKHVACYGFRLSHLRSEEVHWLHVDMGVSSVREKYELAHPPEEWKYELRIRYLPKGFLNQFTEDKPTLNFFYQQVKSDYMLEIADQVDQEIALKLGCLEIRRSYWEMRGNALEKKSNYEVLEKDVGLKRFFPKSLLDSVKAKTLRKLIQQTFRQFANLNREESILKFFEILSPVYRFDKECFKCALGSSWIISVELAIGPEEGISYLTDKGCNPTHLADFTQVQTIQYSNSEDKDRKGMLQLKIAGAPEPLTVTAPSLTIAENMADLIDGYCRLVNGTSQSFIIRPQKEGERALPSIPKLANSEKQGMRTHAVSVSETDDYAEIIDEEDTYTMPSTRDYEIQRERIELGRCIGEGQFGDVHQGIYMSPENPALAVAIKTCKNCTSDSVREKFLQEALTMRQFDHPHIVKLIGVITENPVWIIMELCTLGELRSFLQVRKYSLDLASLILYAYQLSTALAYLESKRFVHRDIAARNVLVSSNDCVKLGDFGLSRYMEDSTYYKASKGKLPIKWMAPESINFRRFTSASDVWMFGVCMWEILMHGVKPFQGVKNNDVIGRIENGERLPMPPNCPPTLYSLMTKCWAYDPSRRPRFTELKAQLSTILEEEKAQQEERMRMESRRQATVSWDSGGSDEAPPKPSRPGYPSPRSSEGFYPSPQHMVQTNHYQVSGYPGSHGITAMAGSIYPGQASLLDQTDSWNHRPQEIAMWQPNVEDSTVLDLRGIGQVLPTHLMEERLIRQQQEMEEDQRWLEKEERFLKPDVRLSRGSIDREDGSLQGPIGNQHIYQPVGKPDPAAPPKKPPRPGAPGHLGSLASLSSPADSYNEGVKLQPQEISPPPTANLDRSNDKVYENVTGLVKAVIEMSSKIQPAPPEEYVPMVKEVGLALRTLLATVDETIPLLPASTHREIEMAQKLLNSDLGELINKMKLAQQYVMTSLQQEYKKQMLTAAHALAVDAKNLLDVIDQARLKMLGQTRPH
Concanavalin-A (Canavalia ensiformis), sequence (P02866 whole entry, looked up): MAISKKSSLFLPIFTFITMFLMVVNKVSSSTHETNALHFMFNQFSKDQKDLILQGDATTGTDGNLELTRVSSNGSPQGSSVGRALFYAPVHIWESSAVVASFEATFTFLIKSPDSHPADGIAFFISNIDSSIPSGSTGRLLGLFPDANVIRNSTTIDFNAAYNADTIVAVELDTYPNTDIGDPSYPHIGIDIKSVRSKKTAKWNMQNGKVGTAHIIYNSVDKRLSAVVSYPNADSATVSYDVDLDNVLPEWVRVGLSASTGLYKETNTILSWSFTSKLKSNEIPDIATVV

| Compound | composite z-score (Albumin (Bos taurus)) | composite Z-score [1] | composite z-score [2] | composite z-score [3] | composite z-score [4] | composite z-score [5] | composite z-score [6] | composite z-score (Sam68 (KHDRBS1)) | composite z-score [7] | composite z-score [8] | composite z-score [9] | composite z-score [10] | composite z-score [11] | composite z-score [12] | composite z-score [13] | composite z-score [14] | z-score [15] | composite z-score (Lefty1) | composite z-score [16] | z-score [17] |
| --- | --- | --- | --- | --- | --- | --- | --- | --- | --- | --- | --- | --- | --- | --- | --- | --- | --- | --- | --- | --- |
| C[C@@H]1CC[C@@H](C(=O)O)N[C@H]1c1ccc(-c2ccco2)cc1 | 0.0852 | -0.122 (inactive) | 0.0458 | -0.16 | 0.812 | 0.01 | -0.103 | 0.108 | 1.1 | 0.529 | 0.893 | -0.253 | 0.0242 | 1.02 | 1.32 | 1.14 | 1.41 | 1.18 | 0.589 | -0.906 (inactive) |
| CCOC(=O)CCN1C(=O)[C@H]2[C@H]3[C@H](O)[C@H](O)CC(=NNC(=O)OCC)[C@@H]3CC[C@H]2C1=O | 0.357 | -0.436 (inactive) | 0.229 | -0.0131 | -0.249 | 0.043 | 0.127 | 0.739 | -0.0855 | 0.0804 | -0.23 | 0.364 | 0.366 | 0.384 | -0.124 | 0.447 | 0.167 | -0.0407 | -0.368 | 0.406 (inactive) |
| COC(=O)[C@H](C)NC(=O)CCC1CC(OC(=O)NCCc2ccc(F)cc2)CC2(CCCC(COC(=O)NCCCN3CCCC3=O)O2)O1 (stereo not given in full) | 0.171 | 2.06 (inactive) | 0.0159 | 0.666 | 0.194 | 0.275 | 0.0736 | 1.3 | 0.407 | 1.07 | 0.944 | 1.17 | 0.534 | 0.872 | 1.03 | 1.3 | -0.498 | 1.55 | 0.526 | 0.824 (inactive) |
| CC(=O)OC[C@H]1O[C@H](C#CC(C)(C)C)C=C[C@@H]1OC(C)=O | 0.895 | -0.0921 (inactive) | 0.116 | -0.0649 | 0.813 | 1.6 | 0.164 | 1.22 | 0.411 | 1.09 | 0.726 | 0.996 | 0.589 | 0.979 | 0.418 | 0.791 | 0.707 | 1.22 | 0.445 | -1.22 (inactive) |
| CCCNC(=O)OC[C@H]1O[C@H](CCON=C(C)CCN2CCc3nc(-c4ccccc4)c(-c4ccccc4)cc3C2)C=C[C@@H]1Oc1ccc(OC)cc1 | 0.216 | 0.126 (inactive) | 0.0179 | -0.108 | -0.0398 | 0.73 | 0.354 | 0.389 | -0.273 | 0.472 | 1.29 | 0.0969 | 0.301 | 0.283 | 0.295 | 0.279 | 1.87 | 0.236 | 0.356 | -0.076 (inactive) |
| CCCC[C@@H]1CN2[C@H](c3ccc(Br)cc3)[C@@H](C)CC[C@H]2C(=O)O1 | -0.102 and -0.193 | -0.0662 (inactive) and -0.0677 (inactive) | -0.17 and -0.0888 | -0.14 and -0.0316 | -0.199 and -0.139 | -0.263 and 0.0681 | 0.43 and 0.159 | -0.32 and 0.277 | 0.204 and 0.111 | 0.404 and -0.854 | -0.408 and 2.44 | -0.535 and -0.105 | -0.0211 and 0.0131 | -0.167 and 0.546 | 0.0438 and -0.0845 | 0.186 and 0.0412 | 0.5 and 0.647 | -0.128 and 0.0556 | -0.22 and 0.313 | -0.052 (inactive) and -1.79 (inactive) |
| CCCCN1CC=CC23O[C@@H]4C=CCCOC(=O)C4[C@H]2C(=O)N(C(C)CO)[C@@H]3C1=O (stereo not given in full) | -0.12 and -0.441 | -0.238 (inactive) and -0.166 (inactive) | -0.222 and -0.0647 | -0.21 and -0.147 | 0.837 and 0.777 | 0.462 and 0.472 | 0.216 and 0.436 | 0.206 and -0.0241 | 0.375 and -0.0584 | -1.63 and 0.0212 | 2.27 and -0.329 | -0.461 and -0.54 | -0.293 and -0.0655 | -1.04 and -0.749 | -0.546 and 0.101 | -0.579 and -0.63 | -0.224 and -0.725 | -0.222 and 0.172 | -0.558 and -0.281 | -0.0385 (inactive) and -0.213 (inactive) |
| CCOC(=O)[C@@H]1CC=C2CC1C(=O)N1CCC[C@@H]1[C@H]2O[Si](C)(C)C(C)(C)C (stereo not given in full) | -0.657 and -0.964 | 0.047 (inactive) and -0.365 (inactive) | -0.227 and -0.352 | -0.147 and -0.202 | -0.33 and -0.492 | -0.273 and -0.211 | -0.687 and -0.442 | -1.04 and -1.8 | -0.486 and -0.0717 | -2.59 and -3.25 | -1.02 and -0.542 | -0.419 and -0.434 | -0.758 and -0.489 | -0.454 and -1.61 | -0.76 and -0.645 | -0.424 and -0.469 | -0.827 and -0.338 | -0.224 and -0.132 | -0.992 and -0.976 | 0.0411 (inactive) and 0.838 (inactive) |
| CO[C@H]1COC(=O)CC=C[C@@H](C)COC(=O)[C@@H](OCc2ccccc2)C=C[C@@H]1C | -0.853 | 0.528 (inactive) | -0.307 | -0.179 | -0.297 | -0.173 | 0.106 | -0.239 | 1.23 | -1.64 | 0.563 | -1.07 | -0.279 | -1.44 | 1.47 | 1.74 | 1.8 | 1.65 | -1.13 | -0.917 (inactive) |
| COC(=O)C1=C(C)N(Cc2ccccc2)C2=C3C(=O)N(c4ccccc4)C(=O)[C@@H]3[C@@](O)(C(=O)OC)C(=O)N2[C@@H]1c1ccccc1 | 0.361 and 0.207 | 0.0519 (inactive) and 0.0894 (inactive) | 0.236 and 0.116 | -0.0767 and -0.101 | 0.46 and 0.7 | 0.241 and 0.608 | 0.171 and 0.983 | 0.462 and 1.13 | 0.513 and 0.402 | -0.196 and 0.475 | 0.387 and 0.668 | 0.186 and 1.1 | 0.14 and 0.113 | 0.212 and 0.393 | 0.988 and 0.726 | 1.63 and 0.5 | 0.895 and 1.76 | 0.823 and 0.745 | 0.0882 and 0.764 | -0.471 (inactive) and -1.33 (inactive) |
